# Reference: PubChem BioAssay AID1345083 (National Center for Advancing Translational Sciences (NCATS), 2018)
# Among all 94,000 compounds or so, about 6,200 (6.6%) were called active. About 31% were inconclusive and are not listed. Calls come from the whole dose curve; as a rule, active = well fitted inhibition curve with a large enough effect; inconclusive = small, poorly fitted or top-dose-only effect; inactive = flat fitted curve, though single readings scatter. The list comes from a sample in which actives are over-represented; it also holds similar structures and randomly drawn compounds. A call without a number means that no potency is given here.
# Assay: Cytotoxic Profiling in HEK 293 Cell Line of Diverse Libraries Using Quantitative High-Throughput Screening; note: nearly all actives have a fitted effect of over 60% in size
# Details: HEK 293 viability, ATP luminescence (CellTiter-Glo), 48-72 h; series mostly up to 115 µM
# In short: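 250 HEK 293 cells/well; compound by pintool; incubated 48 or 72 hr at 37 degree Celsius; CellTiter-Glo added, 10 min RT, luminescence imaged.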
# Potency is the fitted concentration of half-maximal effect.
row,SMILES,Potency
1,CCCn1c(C)cnc1C1CCN(C(=O)C2CCCC2)C1 (centres undefined),inactive
2,COc1ccc(F)cc1-c1ccc(CN2CCC(N[S+](=O)([O-])c3ccccc3)C2)cc1 (centres undefined),44.7 µM (active)
3,COc1ccccc1Nc1ncc2c(n1)CN(C(=O)COc1ccccc1)CCN2,inactive
4,Cn1nccc1CN1CCC(N2Cc3ccccc3C2=O)CC1,inactive
5,CCNC(=O)c1cccnc1OC1CCN(C(=O)CC2CCCC2)C1 (centres undefined),inactive
6,CC(C)c1ccc(N2C(=O)N[C@@H]3CCN(C(=O)c4ccc(C(C)(C)C)cc4)[C@@H]3C2=O)cc1,79.4 µM (active)
7,O=C(NC1CCCc2c1[nH]c1ccc(F)cc21)c1ccccn1 (centres undefined),inactive
8,O=C(Nc1cccc(C(F)(F)F)c1)O[C@@H]1CO[C@H]2[C@@H]1OC[C@@H]2Nc1nccc(-c2ccc3c(c2)OCO3)n1,50.1 µM (active)
9,Cc1noc(C)c1[S+](=O)([O-])N1CCCC(C(=O)N2CCC(c3ccccc3)CC2)C1 (centres undefined),44.7 µM (active)
10,O=C(c1cnccn1)N1CCC(NCc2cc3n(n2)CCCNC3)CC1,inactive
11,COc1ccc(C(=O)N2CCCC(c3nc(-c4cnccn4)no3)CCNC(=O)CC2)c(OC)n1 (centres undefined),inactive
12,CNC(=O)C(C)(C)N1CCC[C@H]1C(=O)N(C)Cc1ccccc1,inactive
13,COc1ccc(CNC(=O)C[C@@H]2CCNC[C@@H]2Cc2cc(-c3ccc(C(C)(C)C)cc3)on2)cc1OC,25.1 µM (active)
14,Cc1ccc(N2Cc3c(NC4CCCCC4)ncnc3N(C)CC2=O)cc1,inactive
15,O=C(c1c(OCC2CC2)cc(=O)n2c1CCOCC2)N1CCCCCC1,inactive
16,COc1ccc(-c2cccc(C(=O)N3CCN(C(=O)c4ccc(F)cc4)CC3)c2)nn1,inactive
17,CCN1c2cc(C(=O)NCc3ccccc3C(F)(F)F)ccc2C(=O)N2CCCCCC21 (centres undefined),39.8 µM (active)
18,CN1CCN(C(=O)C(C)(C)Oc2nn(Cc3cccc(Cl)c3)c3ccccc23)CC1,70.8 µM (active)
19,CCNC(=O)C1C(c2cccc(NC(=O)c3cccc(C)c3)c2)OC(=O)N1Cc1cccc(Cl)c1 (centres undefined),28.2 µM (active)
20,O=C(C1CCC1)N1CCC(Cc2nc(-c3cccnc3)n[nH]2)C1 (centres undefined),inactive
21,COc1ccccc1C(=O)N1CCCN(c2nnc3ccccn23)CC1,inactive
22,COc1ccc(NC(=O)N2CCC(CC(=O)NCc3ccccc3)C2)cc1OC (centres undefined),inactive
23,Cc1cccc(-c2cnc3n[nH]c(-c4ccc5c(c4)OCO5)c3n2)c1,70.8 µM (active)
24,CC(C)NC(=O)N1CCCC1c1noc(COc2ccc(F)cc2)n1 (centres undefined),inactive
25,CC(C)(C)c1coc([C@@H]2COCCN2Cc2ccc(F)cc2)n1,inactive

row,SMILES,Potency
1,COCC1CN(C(=O)c2ccc(C#N)cc2)CC12CCOCC2 (centres undefined),inactive
2,CN(C)[C@@H]1CO[C@H](CNS(=O)(=O)c2ccccc2)[C@H]1O,inactive
3,COc1ccc(-c2noc(-c3cccn3CC(=O)Nc3ccccc3)n2)cc1F,inactive
4,COc1ccc(CC(=O)N2CCC3(CC2)CC(O)CCO3)cc1OC (centres undefined),inactive
5,Cc1ccc(NC(=O)CC2CCCN(c3cn[nH]c(=O)c3)C2)cc1F (centres undefined),inactive
6,CNC(=O)[C@@H]1CN(Cc2cccc(OC)c2)C[C@H]1CO,inactive
7,O=C(O)C[C@@H]1CCN(S(=O)(=O)c2ccccc2)C[C@@H]1CC1=NCCc2cc(F)ccc21,inactive
8,O=C(c1ccc2c(c1)OCO2)N1CCN(c2ccc(Cl)nn2)C(=O)C1,inactive
9,Cc1noc(C)c1S(=O)(=O)N1CCCC(c2nn[nH]n2)C1 (centres undefined),inactive
10,O=C(C1CCN([S+](=O)([O-])c2cccs2)CC1)N1CCC(c2nc3ncccc3[nH]2)CC1,inactive
11,CC(=O)N1CCOc2ccc(CCC(=O)NCc3nc4ccccc4n3C)cc2C1,inactive
12,COc1ccc(-c2ccc3c(n2)CN(CCOc2ccccc2)C(=O)CO3)cc1F,79.4 µM (active)
13,O=C(Cn1ccn2nc(-c3ccc(F)cc3)c(CO)c2c1=O)Nc1ccc(F)cc1F,inactive
14,CC(C)n1c(C2CCN(C(=O)Cc3cccc(F)c3)CC2)nn(C)c1=O,inactive
15,Cc1oc(-c2cccc(Oc3ccccc3)c2)nc1CN1CCOC(CCN)C1 (centres undefined),28.2 µM (active)
16,COc1ccc(-c2nnc3n2CCN(C(=O)c2cccc(OC)c2)C3)cc1,inactive
17,O=C(NCc1ccc(F)cc1)c1ccc2nnc(Cc3ccco3)n2c1,inactive
18,CC(C)c1ccc(S(=O)(=O)N(C)CC2CCOC2)cc1 (centres undefined),inactive
19,Cc1nc(CCNC(=O)NC2CCCC2)no1,inactive
20,CCCCc1cc(C[C@H]2CNCC[C@H]2CC(=O)N(CC)CC)no1,inactive
21,CCS(=O)(=O)N1CC(F)(F)C[C@H]1c1nc(C2CC2)no1,inactive
22,CC(C)(C)n1nnnc1C1CC2(CCOCC2)C(=O)N1Cc1cccc(F)c1 (centres undefined),inactive
23,C#CCNC(=O)C1CCc2nnc(-c3ccccc3OC)n21 (centres undefined),inactive
24,COc1ccc(CNC(=O)[C@@H]2CCC[C@@H](NCc3nccs3)CN(C)C(=O)C2)cc1,inactive
25,O=C(C[C@@H]1CCNC[C@@H]1Cc1cc(CSc2ccccc2)on1)NCc1ccc2c(c1)OCO2,35.5 µM (active)

row,SMILES,Potency
1,CC(=O)N[C@@H]1[C@@H](NC(=O)Cc2cccs2)[C@H]2CCO[C@H]21,inactive
2,Cn1nc(C2CCCN2C(=O)NC2CCCCC2)n(Cc2ccccc2)c1=O (centres undefined),inactive
3,O=C(NC1CCCN(c2ccc3nnc(C4CC4)n3n2)C1)c1ccc(Cl)nc1 (centres undefined),inactive
4,CCCn1cnc2c1CN(S(=O)(=O)c1ccc(C#N)cc1)[C@H](C(=O)OC)C2,inactive
5,COCc1nc(C2CCN(C(=O)c3ccoc3)C2)no1 (centres undefined),inactive
6,COc1ccc(-n2c(=O)c(C(=O)NCC3CC3)nc3cccnc32)cc1,inactive
7,O=C(c1ccc2cc[nH]c2c1)N1CCCN(c2cc(-c3ccc(Cl)cc3)[nH]n2)CC1,39.8 µM (active)
8,COc1cc(CNCc2ccc(C)c(F)c2F)ccc1OCC(O)CN1CCC(O)CC1 (centres undefined),17.8 µM (active)
9,COc1ccc(CNC(=O)N2CC3CN(C)CC(C2)O3)cc1,inactive
10,CN(C)CC(O)COc1ccc(CN(C)C2CCSCC2)cc1 (centres undefined),inactive
11,Cc1noc(-c2ccc(OC3CN(C(=O)C4CCOC4)C3)cc2)n1 (centres undefined),inactive
12,C=C(C)CCC(C)N1CCC(N2CCC(C(=O)NCc3ccccn3)CC2)CC1 (centres undefined),inactive
13,O=C1Nc2ccc(-c3ccsc3)cc2C(=O)N2CC[C@H](NS(=O)(=O)c3cccs3)[C@@H]12,inactive
14,COC[C@H]1CCCN1Cc1nc(C2(O)CCN(CC3CCCCC3)CC2)cs1,inactive
15,COCCNC(=O)[C@@H]1C[C@H](Oc2ccccc2)CN1C(=O)C1(c2ccccc2)CC1,inactive
16,C[C@H]1[C@@H]2[C@H]3OC(=O)[C@@H](C)[C@@H]3CC[C@@]2(C)CC[C@@H]1NC(=O)Cc1ccccc1,100 µM (active)
17,COCCn1ncc(N2CCCC(CC(=O)Nc3ccc(C)cc3)C2)cc1=O (centres undefined),inactive
18,O=[S+]([O-])(Nc1cccnc1)c1ccc2c(c1)OCCN(Cc1cscn1)C2,inactive
19,CC(C)NC(=O)C1CCc2nnc(CNC(=O)c3ccc(Cl)cc3Cl)n21 (centres undefined),inactive
20,CC(C)(C)c1ccnc(N[C@H]2CO[C@H]3[C@@H]2OC[C@@H]3NC(=O)CC2(CC(=O)O)CCCC2)n1,inactive
21,CCCN(CC1CCOC1)S(=O)(=O)c1ccccc1Cl (centres undefined),inactive
22,O=C1CCN(Cc2ccc3c(c2)CCO3)CCOCCN1,inactive
23,Cc1nsc(NC(=O)N2CCC(CO)CC2)n1,inactive
24,CNC(=O)c1cc(C2CC2)nc2onc(C3CCCN3C(=O)c3ccccc3)c12 (centres undefined),inactive
25,Cc1ccc(-c2cccc(CN3CCCC3C(=O)NCC(F)(F)F)c2)cc1Cl (centres undefined),31.6 µM (active)

row,SMILES,Potency
1,CN1CCCN(C[C@@H]2CN(C(=O)c3ccnn3C)C[C@@H]2CO)CC1,inactive
2,COc1cccc(N2C(=O)NC(=NC3CCCC3)C23CCN(C(=O)c2ccc(C)cc2)C3)c1 (centres undefined),inactive
3,c1ccc(CO[C@@H]2CO[C@H]3[C@@H]2OC[C@@H]3n2nnnc2SCc2ccco2)cc1,89.1 µM (active)
4,Cn1ncc2c(C(=O)NCc3ccccc3)cc(-c3ccc(C(F)(F)F)cc3)nc21,79.4 µM (active)
5,CC(C)(C)c1nc(C(=O)N2CCOCC2)n2ccccc12,inactive
6,c1ccc2sc(C3CCCN(Cc4cc5n(n4)CCNC5)C3)nc2c1 (centres undefined),inactive
7,CC1=C[C@@H](CNC(=O)CC2(CC(=O)O)CCCC2)[C@H](C(C)C)C[C@H]1Cc1nc2c(C)cccc2[nH]1,inactive
8,Nc1nc(C2CC(NC(=O)CCc3nc4ccc(F)cc4[nH]3)C2)cc(=O)[nH]1 (centres undefined),inactive
9,Cc1noc(C)c1[S+](=O)([O-])N(C)Cc1cccn1C,inactive
10,COc1ccc(NC(=O)[C@@H]2C[C@@H](O)CN2C2CCN(C(=O)c3cccc(OC)c3)CC2)cc1,inactive
11,COc1ccc(-n2nc(C3CCN(C(=O)c4ccc(C)cc4)CC3)[nH]c2=O)cc1,inactive
12,CC(=O)Nc1ccc2c(c1)nc1n2[C@@H](CNCc2ccncc2F)COC1,inactive
13,CCNC(=O)[C@@H]1CCCN1[C@@H](C(=O)NC)c1ccccc1OC,inactive
14,CN(CCc1ccccn1)[C@@H]1[C@H](O)[C@H](CO)O[C@@H]1CNC1CCOCC1,inactive
15,O=C1NC2(Cc3ccccc31)CN([S+](=O)([O-])c1cccc(C(F)(F)F)c1)C2,inactive
16,CC1(C(=O)N2CCc3ccccc3C2)CCOCC1,inactive
17,CCOc1ccc(CC(=O)N2CCC(Cc3nc(-c4cnccn4)no3)CC2)cc1,inactive
18,O=C(NCCc1ccccc1)NC1CCc2nn(CC3CC3)c(=O)n2CC1 (centres undefined),inactive
19,O=C(CCc1cc(Cl)no1)NCCc1noc(C2CC2)n1,inactive
20,O=C(NCCc1ccccc1)C1CCCN1C(=O)c1cccc(-c2ccccn2)c1 (centres undefined),inactive
21,Cc1ccc(-c2cccc(CN3CCCC(NC(=O)c4ccc(C(F)(F)F)cc4)C3)c2)cc1Cl (centres undefined),inactive
22,CCN(CC)C(=O)C(NC(=O)c1ccc(OC)cc1)C1CCN(C(=O)c2ccc(F)cc2)CC1 (centres undefined),inactive
23,O=C(CC1CCCC1)N1CCOc2ccc(CN3CCCCC3)cc2C1,inactive
24,COc1ccc(C(=O)N2CCc3nc(C4CC4)nc(-c4ccc(Cl)cc4)c3C2)cc1,inactive
